Rows were chosen to be rich in hits. Some 19% of all compounds tested hit in one or more screens of this group.
KB-V1 MDR tox – qHTS assay for MDR1-selective chemotherapeutics: Primary screen using the drug-selected MDR subline cells KB-V1. KB-V1 MDR cells viability, CellTiter-Glo, 72 h. Potency, µM (doses to about 46.1 µM), actives largely listed as cytotoxic. 400,000 compounds, 3.4% hits. AID 1347076, 2019; further: nearly all actives have a fitted effect of over 60% in size
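Cytotoxicity via CellTiter-Glo luminescence after 72 h compound exposure at 37 degrees C. Cells: drug-selected KB-V1 line, DMEM phenol-red free plus 10% FBS. Compounds tested at multiple concentrations; normalized data fitted to concentration-effect curves.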
KB-3-1 cytotox – qHTS assay for MDR1-selective chemotherapeutics: Primary screen using the parental adenocarcinoma cell KB-3-1; KB-3-1 viability, CellTiter-Glo ATP luminescence, 72 h; Potency, µM (top dose mostly 46.1 µM), actives largely listed as cytotoxic; 400,000 compounds, 1.4% hits; AID 1347075, 2019; further: nearly all actives have a fitted effect of over 60% in size
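Using CellTiter-Glo luminescence, growth of non-resistant KB-3-1 adenocarcinoma cells is assessed 72 h after pin-tool compound addition at 37 °C. Normalized responses across the concentration series yield fitted curves.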
HT1080 IDH1KD tx – qHTS for induction of synthetic lethality in tumor cells producing 2HG: qHTS for the HT-1080-IDH1KD cell line; 360,000 compounds, 2% hits; HT-1080 IDH1 knockdown viability, ATP luminescence, 48 h; Potency, µM (top dose mostly 46.1 µM), without a hit: at the top dose activity, negative = toxicity, actives largely listed as cytotoxic;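 further: 0% = DMSO wells and -100% = cell-free medium wells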
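Viability of IDH1-knockdown HT-1080 fibrosarcoma cells was assessed by CellTiter-Glo after 48 h at 37 °C with titrated compound; concentration-effect curves were classified by fit quality and response size.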
HT1080-NT tox – qHTS for induction of synthetic lethality in tumor cells producing 2HG: qHTS for the HT-1080-NT fibrosarcoma cell line; HT-1080-NT fibrosarcoma viability, CellTiter-Glo ATP luminescence, 48 h; Potency, µM (titrated, usually from 46.1 µM), for the others: at the top dose activity, negative = less viability, most hits filed as cytotoxic; AID 686970, 2013; 360,000 compounds, 1.6% hits;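 further: NT is the 2HG producing partner of a matched IDH1 knockdown line; 0% = DMSO-treated cells and -100% = media-only wells without cells; nearly all actives have a fitted effect of over 55% in size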
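750 cells/well, RPMI + 5% FBS; 2 h settle, compound pin-transfer, 48 h at 37 degrees C. CellTiter-Glo 10 min RT, luminescence. Normalized to DMSO and media-only wells.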
TDP1 cell CPT – qHTS for Inhibitors of human tyrosyl-DNA phosphodiesterase 1 (TDP1): qHTS in cells in presence of CPT. chicken DT40 Tdp1-/-;hTDP1 cells + 20 nM CPT, ATP luminescence, 48 h. Potency, µM (top dose mostly 46.2 µM), without a hit: top-dose activity change, negative = growth inhibition, most hits filed as inhibitors. 420,000 compounds, 12% hits; further: nearly all actives have a fitted effect of over 55% in size
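Cell growth measured by CellTiter-Glo luminescence after a minimum 48 h, 37 C compound exposure with 20 nM CPT in Tdp1-knockout DT40 cells stably expressing hTDP1, seeded 400/well; qHTS titration format.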
TDP1 cell noCPT – qHTS for Inhibitors of human tyrosyl-DNA phosphodiesterase 1 (TDP1): qHTS in cells in absence of CPT; 420,000 compounds, 15% hits; Potency, µM (series often up to 46.2 µM), inactives show at the highest dose activity change, negative = growth inhibition, actives largely listed as inhibitors; DT40 Tdp1-/- hTDP1 cells, no CPT, ATP luminescence, 48 h; further: nearly all actives have a fitted effect of over 55% in size
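Chicken DT40 Tdp1-/- cells stably complemented with human TDP1 were seeded at 400 cells/well with DMSO in place of 20 nM camptothecin. After compound pinning, cells grew at least 48 hr at 37 °C; viability read by CellTiter-Glo luminescence.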
Numbers without * were called inactive; i = inactive; ? = inconclusive; nt = not tested or not shown; ! = not active in a repeat; [ ] = remark or other dose. The call rests on the fitted dose curve; in most records, active means well fitted curve in the direction sought with a large enough effect; inconclusive means small, poorly fitted or top-dose-only effect, or another doubt; inactive means no such curve, though single readings can be large; an effect the other way counts as inactive or inconclusive. Unless noted, on the % scale 0 is the no-effect control and ±100 the full control effect; potency means the concentration at half of the fitted maximal effect.

SMILES	KB-V1 MDR tox	KB-3-1 cytotox	HT1080 IDH1KD tx	HT1080-NT tox	TDP1 cell CPT	TDP1 cell noCPT
O=C(NCc1ccco1)c1ccc2c(c1)N(Cc1ccccc1)CCS2	?	i	-5%	0%	-14%	-12%
Cc1cccc(OCCCC(=O)O)c1	?	i	-1%	5%	-5%	-13%
CCCOc1cccc(OCC(=O)Nc2nc3ccccc3[nH]2)c1	i	i	4%	10%	?	?
Cc1cc(C)c2c(n1)NCCC2	i	i	nt	nt	-3%	-1%
CC(Sc1nc2ccccc2c(=O)n1C)C(=O)Nc1ccc2c(c1)OCCO2 (stereo unspecified)	i	?	-4%	?	8.2µM*	4.1µM*
Cc1noc(C)c1NC(=O)Nc1ccc2c(c1)C(=O)N([C@@H](C)CO)C[C@@H](C)[C@H](CN(C)C(=O)Nc1cccc3ccccc13)OCCCC[C@H](C)O2	i	i	-1%	-5%	?	?
CC(=O)Nc1ccc(C=NNc2ccc([N+](=O)[O-])cn2)cc1	i	i	-10%	6%	23µM*	-25%
CCOC(=O)CC(=O)CSc1nc2ccc(C)cc2cc1C#N	i	i	7.1µM*	?	1.2µM*	0.73µM*
C=C1C=C(C(F)F)n2ncc(C(=O)N3CCN(c4ccccc4)CC3)c2N1	?	?	nt	nt	11µM*	?
CCCC(c1nnnn1C1CCCC1)N1CCN(c2ccccc2F)CC1 (stereo unspecified)	i	i	-1%	-9%	?	23µM*
COc1ccc(Cn2nnnc2CN(Cc2cc3cc(C)ccc3[nH]c2=O)C2CCCC2)cc1	16µM*	i	15%	0%	12µM*	11µM*
O=C1COc2ccc(C(=O)CCl)cc2N1	i	?	-9%	-21%	5.8µM*	1.6µM*
O=[N+]([O-])c1ccc(O)c(NC(=S)Nc2ccccc2)c1	i	i	?	-15%	-22%	-12%
CS(=O)(=O)N1CCC(n2c(C(F)(F)F)nc3cccnc32)CC1	i	i	nt	nt	-23%	-11%
O=[N+]([O-])c1ccc(N/N=C\c2cccnc2)nc1	i	i	7%	3%	0%	-15%
COc1ccc(N=Nc2c(C)[nH][nH]c2=O)cc1	23µM*	?	-10%	-3%	-19%	?
O=C(NC1CCCC1)c1ccc(CSCc2ccccc2F)o1	15µM*	i	-12%	9%	?	?
O=C(NCc1ccccn1)c1cccc(NS(=O)(=O)c2ccccc2F)c1	i	i	1%	11%	23%	-8%
Cc1cc([N+](=O)[O-])ccc1-c1ccc(C2Nc3ccccc3C(=O)N2O)o1 (stereo unspecified)	i	23µM*	7.1µM*	?	23µM*	23µM*
Cc1cccc(-n2c(C)cc(/C=C3/C(=N)N4C(c5ccccc5)=CSC4=NC3=O)c2C)c1	i	i	0%	0%	?	21µM*
Cc1ccc(CN2CCCn3nc(C(=O)NC(C)C)cc3C2=O)cc1	i	i	nt	nt	-11%	-22%
COC(=O)c1ccccc1NC(=O)Cn1c(=O)cc(C)c2c(C)nn(C)c21	i	i	nt	nt	-27%	?
CCc1c(C)[nH]c2ccc(C)cc2c1=O	i	i	7%	14%	?	?
CCOc1cc(OCC)nc(S(C)(=O)=O)n1	i	i	14%	21%	21µM*	15µM*
CNc1nc(Nc2ccc(C)cc2C)c2sccc2n1	15µM*	18µM*	?	?	13µM*	16µM*
SMILES	KB-V1 MDR tox	KB-3-1 cytotox	HT1080 IDH1KD tx	HT1080-NT tox	TDP1 cell CPT	TDP1 cell noCPT
COc1ccc(CCN2CC(C(=O)N(C)C3CCOCC3)CCC2=O)cc1 (stereo unspecified)	i	i	-16%	-4%	-6%	4%
COc1ccc(CN2C(=O)CN(S(C)(=O)=O)CC2(C)C(=O)Nc2ccc3c(c2)OCCO3)cc1OC (stereo unspecified)	i	i	3%	-4%	-1%	-1%
CCOc1ccc2nc(NCCCNS(=O)(=O)c3ccc(F)cc3)c(C#N)cc2c1	i	18µM*	-12%	-2%	-24%	?
O=C(Nc1ccc(OCC(F)(F)C(F)F)c(C(F)(F)F)c1)c1ccc(Cl)cc1	?	?	15µM*	26µM*	23µM*	?
CCOc1ccc(NC(=O)Cn2cc(C(=O)c3ccc(CC)cc3)c(=O)c3cc(OC)c(OC)cc32)cc1	i	i	nt	nt	-4%	?
Cc1noc(C)c1CC(=O)N1CCOc2c(cc(-c3nc4ccccc4s3)cc2OC2CCOC2)C1 (stereo unspecified)	nt	nt	nt	nt	12%[9.04 µM]	-9%
CS(=O)(=O)N1CCc2cc(-c3csc(NC(=O)Cc4cccs4)n3)ccc21	i	i	?	10µM*	13µM*	8.2µM*
Cc1ccc(N(CC(C)C)S(=O)(=O)c2nnc(NC(=O)c3ccco3)s2)cc1	nt	nt	nt	nt	?	18µM*
CCCCNC(=O)C1(C)CCCCN1C(=O)c1cccs1 (stereo unspecified)	i	i	0%	8%	?	-17%
CCCCCCc1cc2cc(C(=O)Nc3ccc(OC)cc3)c(=O)oc2cc1O	8.2µM*	8.2µM*	-19%	-10%	7.3µM*	5.8µM*
CC(=O)c1c(C)[nH]c(C(=O)OCc2ccc([N+](=O)[O-])cc2)c1C	i	?	-1%	2%	?	?
CCC(C)Oc1ccccc1C1CC(=O)NC2=C1C(=O)CCC2 (stereo unspecified)	?	?	?	?	26µM*	?
Cn1c(=O)c(C(=O)NNC(=O)c2ccccc2Cl)c(O)c2ccccc21	?	i	-28%	-26%	?	18µM*
CC1=C(C(=O)N2CCOCC2)CC(CC(=O)NCc2ccco2)C(=O)N1CCC1=CCCCC1 (stereo unspecified)	i	i	-4%	2%	-10%	?
Cc1ccc(S(=O)(=O)N2[C@@H](CO)CO[C@H]2CC(=O)OCc2ccccc2)cc1	?	i	-5%	0%	-10%	-19%
